Test system: HepG2
Assay: GSK_TCMDC: Percent inhibition of human HepG2 cell line. Test compounds present at 10uM.
Format: functional

SMILES | Inhibition [%]
Cl.N=c1n(Cc2ccc(Cl)cc2)c2ccccc2n1CC(O)c1ccc(Cl)c(Cl)c1 (stereo unspecified) | 58
Cc1[nH]c(C)c(-c2ccc(OCc3cc(F)cc(F)c3)nc2)c(=O)c1Cl | 20
CN(C)CCNCc1ccc(-c2ccc(-c3nc4cc(F)ccc4[nH]3)cc2)cc1.O=C(O)C(F)(F)F | 8
O=C(O)C(F)(F)F.c1cc(CNCCc2ccncc2)cc(-c2ccc(-c3nc4ccccc4[nH]3)s2)c1 | 1
COc1ccc(CN2CCCC(Nc3ccc(F)c(F)c3)C2)c(O)c1 (stereo unspecified) | 14
Br.CCOC(=O)c1cc(Cl)ccc1OCCCON1C(=N)N=C(N)NC1(C)C | 69
